Among all 31,000 sequences or so, about 1,400 (4.5%) were called active. This is one part of a sample in which actives are shown more often than they occur. Unmarked numbers belong to inactive results.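 How the source made its calls: active means median seed-adjusted z-score above 1 or below -1; inactive means the rest.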

This test can be described thus: Novel Modifiers of Survival Motor Neuron (SMN) Protein: Gene Identification via Genome-wide siRNA Screen.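 Further: luminescence tracks full-length SMN protein made from the SMN2 reporter.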 The settings on record: HEK293T SMN2-luciferase reporter, siRNA knockdown, 72 h; actives lie on both sides. Summed up: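 siRNA screen, 10418 genes ×3 siRNAs; 1 pmol/well, lipid reverse transfection into HEK293T SMN2-luc reporter line. 72 h, 37 °C, 5% CO2; ONE-Glo readout. Data: neg-ctrl normalized, log10, MAD; hit = MAD >1.0 or < -1.0.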
On the technique in general: In a reporter assay the amount or activity of a reporter protein is the signal.
For the sequence GGGCGGUACUUUACAACUATT against KCTD9, the median seed-adjusted z-score was 1.31 (active).
Consider GGACCGCAGCAAUGACAUUTT against SH3KBP1, for which the median seed-adjusted z-score is -0.34.
Take GGAACUUGGUUGUAGAGCUTT against SVIL: the median seed-adjusted z-score was 0.0852.
Consider CAGCCUUACUCAAUUUGUATT against EFS, for which the median seed-adjusted z-score is -0.299.
Then UGAAAUGGAUGAAAACCUATT against SNAP25, with 0; and CAACCAGACUAUUCGGACATT against PPP1R10, with 1.41 (active).
Consider CGUUAUUGUUAGCAACACUTT against ZNF280A, for which the median seed-adjusted z-score was -0.207.
Regarding AGGACAAGCUGAAAAUCCATT against ZBTB7C, the median seed-adjusted z-score is 0.447.
Then CCAGAUGGAUGUACACUGUTT against PDE6C, with 0.205; and GAAAGACGAGCUUUACCUATT against GSK3A, with 0.248; and CACUAAGAGAAAAUCUGAATT against GALNT13, with -0.0149.
ACUUCAAGCUCCUAAGCCATT against HBA1: the median seed-adjusted z-score was -1.03 (active).
Then AGAUCAACCCAGAUAACUATT against INCENP, with -0.339.
Consider CCUGAACACACCUUACAUATT against RNASE8, for which the median seed-adjusted z-score was 0.00771.
The value for CCUACUAUGAUGUUAGUAATT against SCGN was -0.0164.
With CCACGUUUUGAUCAACAAUTT against RDH11, the median seed-adjusted z-score was -0.241.
For the sequence GGUUAUCCUUUGCCCAGCATT against ACTL7A, the median seed-adjusted z-score was 1.1 (active).
As to GGACAACCAUCUUCAAAGATT against ZKSCAN5, the median seed-adjusted z-score was -0.229.
Then GAACGGCUCUUAAGAUCAATT against CACNA1D, with -0.0856.
The value for GAGGUUUUAUAUAACCGAUTT against SMC6 was 0.227; that for GAAACAGUGCUGAAGCCUUTT against RYBP was 0.831; that for GCAGAAUUCUCCUACCAAATT against ENTPD3 was -0.28.
Then GAAUUGGAGAGCACCAAUATT against POLR2B, with -4.81 (active).
As for GAACAAUCAUUGCAUCGGATT against CPB2, the median seed-adjusted z-score is -0.62.
GGAUGUGGGUUUACUCUUUTT against SLC1A5: the median seed-adjusted z-score is -0.104.
In the case of GGGACUAGCUCUUCGCAUATT against PTGER3, the median seed-adjusted z-score was -0.321.
The value for UGACGUGCACAGGAAGAAATT against OXCT2 was -0.449; that for GGGCAUGGGUUUUAAUCGATT against PYGO1 was -1.23 (active).
For CAGUGCACAGUGAAACCAATT against ADAM11, the median seed-adjusted z-score is 0.102.
On to GGAUCUACGUGUACGUCAATT against LPAR3, for which the median seed-adjusted z-score was -0.3.
Regarding ACCUGAGUGUGAACCUCUATT against GDPD5, the median seed-adjusted z-score was -0.0618.
Turning to UGAAAAACAUUAACAAGCATT against RNASE7, the median seed-adjusted z-score is 1.07 (active).
Then GAGAAGACCUUUAUACGAATT against XPOT, with 0.366; and GGGCAGUUGAUGAACGAAUTT against COG2, with 0.791.
CAACCAUAGUUAAAGUUAATT against TCP1: the median seed-adjusted z-score was -1.02 (active).
Then AGUACGAUCUUGACUUCAATT against ENO3, with -0.142; and CAUCCAUUCUACAUCCGUATT against VHL, with -0.0797.
Then CCUUUAGCACGGAUAGUUUTT against ACAT2, with 1.25 (active).
The value for CUGUAGAUCUUUGUCAAAATT against DUS4L was 0.525; that for GAUAGAAGCAUGGAAUUGATT against MRS2 was 1.38 (active); that for CUCUAGGAGUGACCACGAATT against LYPLAL1 was -0.425.
Consider GGCCUUUAGUUAUAAAGGATT against TIMM8A, for which the median seed-adjusted z-score was 0.173.
The value for CCACCCUACUAUGCGCACATT against GJA3 was 0.833.
For GUGCUACAAUUGUACAGUATT against CREM, the median seed-adjusted z-score was -2.37 (active).
GGGCGAGCAUUUUCGAGAATT against USP7: the median seed-adjusted z-score is 0.105.
Then GGCAUUAUGUGAAGGCGAATT against SMC5, with 0.0666.
Turning to CAGGCUCACUCGCAAAGAATT against USP31, the median seed-adjusted z-score was -0.755.
Regarding GUAGGAUUGUUUAGUGUAATT against CACNA1D, the median seed-adjusted z-score is -0.0856.
For CCGCUGAGGUGACAACAAATT against XRCC5, the median seed-adjusted z-score was -1.11 (active).
Then CCCUGUACGUGUACAUCAUTT against MPG, with -0.0888; and GCAUUUCGCUGUACAAGUUTT against IPO4, with -0.0188; and GCCUCCCACUACUUUGAAATT against IL2RB, with 0.333.
The value for GGCUAACAAUUUGUCCAGUTT against SEC22B was -0.106; that for AACUUGUAUUCUUAGGUUUTT against SAR1A was 0.0213; that for GUCUCGUAGUGUUAUGUCUTT against GBA2 was 0.143.
Take CAUCGCCUAUAUGAAAUAUTT against PLA2G10: the median seed-adjusted z-score was 1.07 (active).
For the sequence CAGGCACAGUUGCCGAUUATT against CD247, the median seed-adjusted z-score was -0.522.
As to GCAGUGCGUUCAGUGCAAATT against FHL2, the median seed-adjusted z-score was 0.475.
CCCUGUCAUCUAUGCUCUATT against CNR2: the median seed-adjusted z-score is 0.33.
Then GAACUAUAUUCUUCUGUGATT against CDH1, with -0.24; and UUGUGGAUGUUGAACCUAATT against SNRPD1, with -2.97 (active).
For the sequence GGUGCGGCCCUAUUACUUUTT against RPUSD2, the median seed-adjusted z-score is -0.215.
On to GAAGAGCCGUAUGAUCGAATT against ZNF432, for which the median seed-adjusted z-score was -0.124.
Then GGAUAGAUGUUUCUAUCAATT against SUZ12, with -1.65 (active); and GGACCAUUGGUGAUGAGAATT against CD36, with -0.000845; and GACCUGAAUUGUAUCAUCATT against MAPK3, with -0.573.
As to CUAUGGUAGCGACACUGCATT against LILRB1, the median seed-adjusted z-score was 0.539.
Then ACAUCGAGUCAGAUCUUCATT against SLC11A1, with -0.516.
On to CUGCUAAACUUGAACCGAATT against TM9SF2, for which the median seed-adjusted z-score is 1.09 (active).
GUAAAUCACCGGCUACAAATT against ITGA3: the median seed-adjusted z-score was 0.
Then AGAGGUCUUCGACAAUAAATT against CD9, with -1.02 (active); and GGGAGAUCUUCGACUCAUATT against ADRBK1, with 0.
Then AAACAAUCCGAAAAUAUGATT against KLK13, with 0.452; and GGGCUACCAUCUCCUUUCATT against SLC23A3, with -0.254.
Turning to GUCCUUUAACUGAAGCUUUTT against NDUFB9, the median seed-adjusted z-score was -0.982.
CAACGGCAACGGAGAGGAUTT against SLC24A6: the median seed-adjusted z-score is -0.792.
As to CGAGGACGAUGACUGCUUATT against LRP8, the median seed-adjusted z-score was -0.547.
Take GAGCAGCUCUUAAGCAACATT against SAPS1: the median seed-adjusted z-score is 1.16 (active).
Consider CCGAUUCGGUCACCAAGUATT against MYO1F, for which the median seed-adjusted z-score was 0.103.
Turning to GCUUUUCUCUUACAAUUCATT against ZNF557, the median seed-adjusted z-score was -0.197.
Then CAAUCUCCGCAAAAAUGGATT against PCMT1, with 0.139; and GGUUAUCGACGACAGCAGATT against AGAP3, with 0.554; and CCACAAAGACCGUCGCUUUTT against RHOBTB2, with -0.139.
The value for AGCACGAAGGCAAACCCUATT against CRIP1 was -0.622.
The value for CCUUAAGAGGGAUGAUAAATT against SAFB was -0.954; that for GCCCGAUGCUUUCCACAUUTT against SLC5A9 was 0.15; that for CCAUUAACCACAUACCAGATT against TLR7 was 0.189.
Consider CGAACUGCUUUAUGACCUATT against KIF20A, for which the median seed-adjusted z-score was 0.906.
Take CAUCAGCUUCCGCAACUUUTT against LRP3: the median seed-adjusted z-score was -1.05 (active).
Then CGACUUCAUUGUAAAGAAATT against LIPF, with 0.54.
As for GUUUCUCAGUACUUCCAGATT against APOA2, the median seed-adjusted z-score was -0.297.
On to CAUGUACUAUUUUCAGUAUTT against SETD8, for which the median seed-adjusted z-score is -1.52 (active).
Then GAGAGGUACCAGACCAUGATT against POLM, with -1.55 (active); and GUUCCGUACAGAUAAAGGATT against SAE1, with 0.831; and GGCUAUAUCGUCACAAUGATT against ABCA4, with -1.09 (active).
The value for GCAGUAUAUUACAAACAAATT against NAT2 was -0.0495.
The value for GCUUCGGAAUUCAGACAUUTT against NFATC4 was 0; that for GAUACGUACUAUGACCGAATT against TGM7 was 0.244.
Regarding GAACAAUGAGUAUAUCCUATT against PPP2R5B, the median seed-adjusted z-score is 0.237.
CAAGCGAAUUAACUAUCUATT against GJB3: the median seed-adjusted z-score is -0.198.
The value for GGGAGACCUCGAUCGUGAATT against RASA4 was -1.11 (active).
With AGAUCCUGUGGAUUAGAAATT against NEU4, the median seed-adjusted z-score is -0.152.
The value for GCUUACAUAGCAAAUCUAATT against ST8SIA2 was 0.516.
The value for CCUUGUCACAGGUCAAUCATT against VWF was 0.159; that for GGGCGAGUAUUAUGACUAUTT against MYO15A was 0.0508.
Then GGACGAGAGAUGUACAUUATT against CNGA1, with -1.08 (active); and GGUUAUAACGGGACGAUUUTT against KIF5C, with 0.283; and GGUACCAACAAAUACGAUATT against INPP5J, with 0.223.
Consider GGAUCGGAUGGAUAAGAAUTT against CTTN, for which the median seed-adjusted z-score is -0.314.
